Growth data for 9 compounds are collected here from PubChem BioAssay (NCI).

Some test systems named below: NCI-H23 lung; NCI-H322M lung; HOP-62 NSCLC; NCI-H460 lung; HOP-92 NSCLC; NCI-H522 lung; A549/ATCC NSCLC; 786-0 renal; COLO 205 colon; K-562 leukemia; MALME-3M melanoma; MDA-MB-231 breast; RXF 393 renal; SF-268 CNS; SF-295 CNS; SF-539 CNS; UACC-257 melanoma; M14 melanoma; HCT-15 colon; DU-145 prostate.
Assay in all cases: NCI-60 one-dose screen, 48 h (100 = growth as untreated, 0 = no growth, -100 = all killed)
Conditions in all cases: 10 µM unless noted

About 83,000 compounds went through this panel and 20% of them were active in at least one assay; those are over-represented in the sample as a whole.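 Negative percent growth values reflect cell death: -40 means 40% of the cells present at the start died, and -100 means all died.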 Values without a mark were called inactive. The source made the active and inactive calls. Rule for the calls: active = growth percent below 10; inactive = the rest.

On to `Nc1ccc(-c2nc3cc(Oc4ccc(Oc5ccc6[nH]c(-c7ccc(N)cc7)nc6c5)cc4)ccc3[nH]2)cc1`, for which the growth in the assay with NCI-H23 lung is 78.6%; with NCI-H322M lung it was 118%; in the assay on HOP-62 NSCLC it was 107%; with NCI-H460 lung it was 95.2%; in the assay with HOP-92 NSCLC it was 104%; with NCI-H522 lung it was 73.7%. The growth in the assay on A549/ATCC NSCLC is 96.8%; in the assay on 786-0 renal it was 92%; with COLO 205 colon, 75%; in the assay on K-562 leukemia it was 94.9%; in the assay with MALME-3M melanoma it was 81.4%; in the assay on MDA-MB-231 breast it was 103%. Also, the growth is 107% with RXF 393 renal; 113% in the assay with SF-268 CNS; 63.4% in the assay on SF-295 CNS; 102% with SF-539 CNS; 95.8% in the assay with UACC-257 melanoma; 94% in the assay on M14 melanoma. Also, the growth in the assay with HCT-15 colon was 100%.
Consider `Cc1ccc(S(=O)c2ccc([N+](=O)[O-])c3nonc23)cc1` (configuration not stated), for which the growth was 102% in the assay with NCI-H23 lung; 110% with NCI-H322M lung; 112% in the assay on HOP-62 NSCLC; 99.5% in the assay with NCI-H460 lung; 109% in the assay with HOP-92 NSCLC; -60.1% (active) in the assay on NCI-H522 lung. Moreover, the growth is 101% in the assay on A549/ATCC NSCLC; 102% in the assay on 786-0 renal; -39.7% (active) in the assay with COLO 205 colon; 112% in the assay with DU-145 prostate; 38.9% in the assay on K-562 leukemia; 81.2% with MALME-3M melanoma. Besides, the growth with RXF 393 renal is 111%; with SF-268 CNS, 105%; in the assay with SF-295 CNS, 119%; in the assay with SF-539 CNS it was 106%; with UACC-257 melanoma, 100%; in the assay on M14 melanoma it was 104%. For the same compound, the growth in the assay with HCT-15 colon was 66.5%.
As to `O=C(O)c1cn(C2CC2)c2cc(N3CCN(C(=O)C[n+]4ccccc4)CC3)c(F)cc2c1=O`, the growth in the assay with NCI-H23 lung is 104%; in the assay on NCI-H322M lung, 105%; in the assay on HOP-62 NSCLC it was 103%; in the assay with NCI-H460 lung, 106%; in the assay on HOP-92 NSCLC, 98.5%; with NCI-H522 lung, 93.4%. Besides, the growth in the assay on A549/ATCC NSCLC was 99.1%; in the assay with 786-0 renal, 98.5%; in the assay on COLO 205 colon, 121%; in the assay with DU-145 prostate, 102%; in the assay on MALME-3M melanoma it was 99.5%; in the assay with MDA-MB-231 breast, 105%. Moreover, the growth in the assay on SF-268 CNS was 95.3%; in the assay on SF-295 CNS, 101%; in the assay with SF-539 CNS it was 95.1%; in the assay on UACC-257 melanoma it was 101%; with M14 melanoma it was 106%; in the assay with HCT-15 colon it was 102%.
In the case of `COc1ccc(-c2cn3c(C(=O)Nc4ccccc4Cl)c(-c4ccccc4)c4c3n2CCCC4)cc1`, the growth in the assay with NCI-H23 lung is 86.8%; in the assay with NCI-H322M lung, 102%; in the assay with HOP-62 NSCLC it was 88.1%; in the assay on NCI-H460 lung, 75.2%; with HOP-92 NSCLC, 64.3%; in the assay on NCI-H522 lung it was 76.7%. Moreover, the growth is 85.3% in the assay on A549/ATCC NSCLC; 90.8% with 786-0 renal; 77.2% with COLO 205 colon; 86.2% in the assay with DU-145 prostate; 49.8% in the assay with K-562 leukemia; 87.3% in the assay with MDA-MB-231 breast. Also, the growth in the assay with RXF 393 renal is 109%; in the assay with SF-268 CNS it was 93.1%; in the assay with SF-295 CNS, 54.7%; in the assay on SF-539 CNS it was 87%; in the assay with UACC-257 melanoma it was 91.3%; in the assay on M14 melanoma, 73.6%. The growth with HCT-15 colon was 60.8%.
With `COc1ccc(-c2nsc3c2NC(=O)CC3c2ccc3c(c2)OCCO3)cc1` (configuration not stated), the growth with NCI-H23 lung was 29%; in the assay with NCI-H322M lung it was 74.8%; with HOP-62 NSCLC it was 34.8%; in the assay with NCI-H460 lung it was 6.65% (active); with HOP-92 NSCLC, 66.1%; with NCI-H522 lung it was -15.2% (active). Moreover, the growth was 28.9% in the assay with A549/ATCC NSCLC; 28.3% in the assay with 786-0 renal; -70.4% (active) in the assay with COLO 205 colon; 5.37% (active) with DU-145 prostate; 13.3% in the assay with K-562 leukemia; 59.9% in the assay on MALME-3M melanoma. Besides, the growth in the assay on RXF 393 renal was 0.635% (active); with SF-268 CNS, 55.4%; in the assay on SF-295 CNS it was 0.403% (active); with SF-539 CNS, -17% (active); with UACC-257 melanoma, 76.2%; in the assay with M14 melanoma, 19.7%. Moreover, the growth with HCT-15 colon is 14.6%.
For the compound `O=C1C(=O)c2c(ccc3ccccc23)-c2ccccc21`, the growth was -48.4% (active) in the assay on NCI-H23 lung; 50.5% in the assay on NCI-H322M lung; 9.44% (active) in the assay on HOP-62 NSCLC; 3.58% (active) in the assay with NCI-H460 lung; -20.6% (active) in the assay with HOP-92 NSCLC; -77.4% (active) in the assay on NCI-H522 lung. The growth was 24.1% with A549/ATCC NSCLC; -6.68% (active) in the assay with 786-0 renal; 52% in the assay with COLO 205 colon; 8.29% (active) in the assay with K-562 leukemia; -83.8% (active) with MALME-3M melanoma; -7.61% (active) with MDA-MB-231 breast. Moreover, the growth with RXF 393 renal is 22%; in the assay on SF-268 CNS, 1.97% (active); in the assay with SF-295 CNS, 109%; with SF-539 CNS it was -53.5% (active); in the assay with UACC-257 melanoma it was -37.4% (active); in the assay on M14 melanoma it was -44.6% (active). For the same compound, in the assay with HCT-15 colon, the growth is -27.6% (active).
In the case of `CC(=O)SC1CC(=O)C=C2CCC3C4CCC(=O)OC4(C)CCC3C21C` (configuration not stated), the growth in the assay with NCI-H23 lung is 111%; with NCI-H322M lung it was 120%; in the assay with HOP-62 NSCLC it was 106%; in the assay with NCI-H460 lung, 115%; in the assay on HOP-92 NSCLC, 97.6%; in the assay with NCI-H522 lung it was 92.7%. Further, the growth in the assay with A549/ATCC NSCLC is 105%; in the assay with 786-0 renal, 101%; in the assay on COLO 205 colon it was 116%; in the assay on DU-145 prostate, 116%; in the assay on K-562 leukemia, 103%; in the assay on MALME-3M melanoma it was 195%. Moreover, the growth is 105% in the assay on SF-268 CNS; 94.9% in the assay on SF-539 CNS; 100% in the assay with UACC-257 melanoma; 97.7% in the assay on M14 melanoma; 106% with HCT-15 colon.
As to `COc1ccc(Nc2nc(N/N=C/c3ccc(O)cc3)nc(Nc3ccc([N+](=O)[O-])cc3)n2)cc1`, the growth with NCI-H23 lung is 103%; in the assay with NCI-H322M lung it was 110%; in the assay with HOP-62 NSCLC, 107%; in the assay on NCI-H460 lung, 107%; with HOP-92 NSCLC, 109%; with NCI-H522 lung, 95.3%. The growth with A549/ATCC NSCLC is 104%; in the assay on 786-0 renal, 105%; in the assay on COLO 205 colon, 111%; in the assay on K-562 leukemia it was 103%; with MALME-3M melanoma, 114%; in the assay with MDA-MB-231 breast, 109%. For the same compound, the growth with RXF 393 renal was 121%; in the assay with SF-268 CNS, 128%; with SF-295 CNS, 89.2%; with SF-539 CNS it was 110%; in the assay on UACC-257 melanoma, 99.9%; in the assay on M14 melanoma, 108%. Besides, in the assay with HCT-15 colon, the growth was 107%.
As to `COc1cc(/C=C/C(=O)N2c3ccccc3CC2C)c(OC)c2c1OCO2` (configuration not stated), the growth with NCI-H23 lung is 90.8%; in the assay on NCI-H322M lung, 101%; with HOP-62 NSCLC it was 119%; in the assay on NCI-H460 lung, 98.2%; with HOP-92 NSCLC, 97.4%; with NCI-H522 lung it was 81.5%. For the same compound, the growth is 89.1% in the assay on A549/ATCC NSCLC; 94.9% in the assay with 786-0 renal; 125% in the assay on COLO 205 colon; 94.5% with DU-145 prostate; 101% in the assay on MALME-3M melanoma; 92.2% in the assay on MDA-MB-231 breast. The growth in the assay with SF-268 CNS was 97%; in the assay on SF-295 CNS, 83.6%; with SF-539 CNS it was 98.3%; in the assay on UACC-257 melanoma it was 100%; with M14 melanoma, 90.7%; with HCT-15 colon it was 69.8%.
